Shown is part of a subset that was picked to be rich in hits.
CHX counter = counter-screen for Shiga toxin inhibitors: cycloheximide protein synthesis inhibition; cell reporter, cycloheximide protein synthesis inhibition counterscreen; max response, %; hit rate 12% among 300,000; in the data active = max response mostly above about 13%, no sharp cut-off; inactive = mostly below about 14%; also: read at 38.3 µM for the half of the compounds with a filed dose; 0% is about no effect
Shiga inhibitor = Shiga toxin inhibition. hit rate 9.2% among 290,000. inhibition, % at 38.7 µM. Vero cells, Shiga toxin protein synthesis inhibition reporter. AID 2315; in the data active = inhibition mostly above about 28%, no sharp cut-off; inactive = mostly below about 43%; also: 0% is about no effect
AmpC no deterg = blocks E. coli AmpC beta-lactamase in detergent-free assay; hit rate 0.52% among 330,000; AmpC nitrocefin hydrolysis, absorbance 480 nm, 0.0001% Triton; P00811; Potency, µM (top dose mostly 57.1 µM), for the others: at the highest dose activity change, negative = inhibition, actives largely listed as inhibitors; AID 485341;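 also: potency is read from the fitted curve at half-maximal effect; plate controls were no compound for no effect and no enzyme for full effect; nearly all actives have a fitted effect of over 20% in size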
Target sequence (P00811 whole entry, looked up): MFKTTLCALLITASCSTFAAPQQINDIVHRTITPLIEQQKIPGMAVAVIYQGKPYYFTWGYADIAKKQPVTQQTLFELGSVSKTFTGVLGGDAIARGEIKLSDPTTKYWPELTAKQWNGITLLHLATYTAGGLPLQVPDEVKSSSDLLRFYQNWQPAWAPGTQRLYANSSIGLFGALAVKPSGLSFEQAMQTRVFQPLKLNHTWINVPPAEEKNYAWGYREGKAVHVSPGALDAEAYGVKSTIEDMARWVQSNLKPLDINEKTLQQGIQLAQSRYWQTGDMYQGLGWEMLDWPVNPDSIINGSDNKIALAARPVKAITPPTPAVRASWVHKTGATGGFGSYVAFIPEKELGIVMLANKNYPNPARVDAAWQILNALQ
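20 mM phosphate pH 7.0 + 0.01% (detergent screen) or 0.0001% Triton X-100; 5.3 nM AmpC reagent; cpd preinc 15 min RT; nitrocefin (800 uM stock) to start; A480 q20 s × 4 min; Activity was normalised to no-enzyme and no-compound control wells.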
AmpC inh detg = blocks E. coli AmpC beta-lactamase in detergent assay; AID 485294; Potency, µM (titrated, usually from 114 µM), inactives show at the highest dose activity change, negative = inhibition, usual class: inhibitors; AmpC hydrolysis of nitrocefin, absorbance 480 nm, 0.01% Triton; P00811; hit rate 0.041% among 370,000;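 also: potency is read from the fitted curve at half-maximal effect; 0% = no-compound wells and -100% = no-enzyme wells; nearly all actives have a fitted effect of over 25% in size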
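AmpC (5.3 nM in the dispensed reagent) in 20 mM phosphate pH 7.0 with 0.01% (detergent screen) or 0.0001% Triton X-100 was preincubated with compounds for 15 min at room temperature. Nitrocefin was then added from an 800 uM solution, and hydrolysis was followed at 480 nm.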
NS1 inh = inhibitors of influenza NS1 protein function | Potency, µM (series often up to 46.1 µM), without a hit: top-dose activity, positive = more growth | hit rate 0.4% among 270,000 | AID 2326; calls by dose curve; also: potency is read from the fitted curve at half-maximal effect; actives are rising curves; nearly all actives have a fitted effect of over 50% in size
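Recovery from NS1-induced slow growth read by OD600 in budding yeast switched to galactose assay medium (pH 6.0, -URA) at 1:100 dilution. Compound 23 nl per well; the matching strain lacking NS1 serves as control.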
* hit, by the source's call. Unless noted, calls follow the shape of the dose curve; as a rule, active = well fitted curve in the direction sought with a large enough effect; inconclusive = small, poorly fitted or top-dose-only effect, or another doubt; inactive = no such curve, though single readings can be large; an effect the other way counts as inactive or inconclusive.

Results for CS(=O)(=O)c1ccccc1C(=O)Nc1cccc(-c2nc3ccccc3o2)c1 ?
CHX counter: 23.3*; Shiga inhibitor: 12.4; AmpC no deterg: 50.2%; AmpC inh detg: -11.8%; NS1 inh: -7.5%

How did Cc1ccc(OCC(=O)N2N=C(c3ccncc3)CC2(O)C(F)(F)F)cc1C (stereo not drawn) do in these assays?
CHX counter: -1.6; Shiga inhibitor: 3.5; AmpC no deterg: -22.4%; AmpC inh detg: 1.7%; NS1 inh: -2.2%

What do the screens show for `Cc1c(C(=O)Nc2cccc(Cl)c2)sc2nc3n(c(=O)c12)N=C(c1cccc(Br)c1)CS3`?
AmpC inh detg: -6.7%

What do the screens show for `COc1ccc(Cc2nnc(NC(=O)c3ccccc3F)s2)cc1OC`?
CHX counter: -2.7; Shiga inhibitor: -9.1; AmpC no deterg: 10.3%; AmpC inh detg: -5.2%; NS1 inh: -0.9%

What do the screens show for `O=C(/C=C/c1ccco1)c1ccccc1O`?
CHX counter: 33.4*; Shiga inhibitor: 58.6*; AmpC no deterg: -28.9%; AmpC inh detg: 4.5%; NS1 inh: 3.8%

Results for O=C(c1noc2c1CCCCC2)N1CCN(c2cccc(Cl)c2)CC1 ?
AmpC inh detg: 19.3%

What do the screens show for `O=C(Cc1ccc(Cl)cc1)N1CCN(c2ccc(F)cc2)CC1`?
CHX counter: 4.0; Shiga inhibitor: -5.3; AmpC no deterg: 41.1%; AmpC inh detg: -7.0%; NS1 inh: -45.1%

How did Cc1csc(NC(=O)CCn2c(=O)sc3ccccc32)n1 do in these assays?
CHX counter: 4.1; Shiga inhibitor: 17.7; AmpC no deterg: -19.7%; AmpC inh detg: inconclusive; NS1 inh: -7.7%

Results for CC(C(=O)Nc1ccccc1)n1nnc2sc3c(c2c1=O)CCCC3 (stereo not drawn) ?
AmpC inh detg: 2.6%

Results for CC(C)c1ccc(C2CC(c3ccc(Br)cc3)=NN2C(N)=S)cc1 (stereo not drawn) ?
CHX counter: 18.9; Shiga inhibitor: active; AmpC no deterg: 1.8%; AmpC inh detg: inconclusive; NS1 inh: 18.6%

What do the screens show for `Cc1ccc(/C=C/C(=O)O)cc1S(=O)(=O)N1CCCCC1`?
CHX counter: -3.2; Shiga inhibitor: -1.6; AmpC no deterg: -6.1%; AmpC inh detg: 2.3%; NS1 inh: -3.0%

What do the screens show for `CC(C)NCC(O)COc1ccc(Br)cc1` (stereo not drawn)?
CHX counter: -2.7; Shiga inhibitor: 25.4; AmpC no deterg: -0.8%; AmpC inh detg: -2.5%; NS1 inh: -2.9%

How did N#C/C(=C\c1ccc(O)cc1)c1nc2ccccc2o1 do in these assays?
CHX counter: 37.0*; Shiga inhibitor: 116.5*; AmpC no deterg: -37.2%; AmpC inh detg: 1.2%; NS1 inh: -77.0%

What do the screens show for `CC(C)OC(=O)CSc1nc2ccccc2s1`?
CHX counter: 48.9*; Shiga inhibitor: 63.6*; AmpC no deterg: -2.8%; AmpC inh detg: 1.4%; NS1 inh: 10.1%

Results for CCn1cc(C(=O)N(C)c2ccc(OC)cc2OC)c2cc(OC)c(OC)cc2c1=O ?
CHX counter: 47.1*; Shiga inhibitor: 58.0*; AmpC no deterg: -0.8%; AmpC inh detg: 2.6%; NS1 inh: 0.1%

How did CN1CCN(CC(=O)Nc2nc(-c3c[nH]c4ccccc34)cs2)CC1 do in these assays?
CHX counter: 22.2*; Shiga inhibitor: 62.1*; AmpC no deterg: 45.0%; AmpC inh detg: 2.5%

How did CC1CCN(CCCNC(=O)c2cc3sccc3n2C)CC1 do in these assays?
CHX counter: -6.0; Shiga inhibitor: -17.9; AmpC no deterg: -3.4%; AmpC inh detg: inconclusive; NS1 inh: 0.9%

What do the screens show for `COCCCNCCCCOc1ccc(OCc2ccccc2)cc1`?
CHX counter: 30.3*; Shiga inhibitor: 97.4*; AmpC no deterg: 33.7%; AmpC inh detg: -6.2%; NS1 inh: -0.8%

What do the screens show for `O=C(c1cc(-c2ccc(Cl)c(Cl)c2)on1)N1CCCC1`?
CHX counter: 21.0*; Shiga inhibitor: 35.6*; AmpC no deterg: inconclusive; AmpC inh detg: 0.6%; NS1 inh: -9.4%

What do the screens show for `Nc1cccc2c(=O)c3ccccc3[nH]c12`?
CHX counter: 7.4; Shiga inhibitor: -2.1; AmpC no deterg: -18.8%; AmpC inh detg: 4.3%; NS1 inh: -12.6%

How did N#Cc1ccccc1NC(=O)COC(=O)/C=C/c1ccc(S(=O)(=O)N2CCOCC2)cc1 do in these assays?
AmpC no deterg: -10.6%

What do the screens show for `COc1cc(OC)cc(C(=O)N[C@H](C(=O)OCC(=O)Nc2ccc(F)c(F)c2F)C(C)C)c1`?
CHX counter: 2.2; Shiga inhibitor: 18.0; AmpC no deterg: 15.4%; AmpC inh detg: -8.7%

How did CCCNC(=O)c1ccccc1NC(=O)CN(c1ccccc1)S(=O)(=O)N(C)C do in these assays?
CHX counter: -2.6; Shiga inhibitor: 9.4; AmpC no deterg: 1.0%; AmpC inh detg: 2.8%; NS1 inh: -1.2%

What do the screens show for `Cc1cccc(Cn2nnc3c2C(=O)c2ccccc2C3=O)c1`?
CHX counter: 27.3*; Shiga inhibitor: active; AmpC no deterg: -17.3%; AmpC inh detg: 4.4%; NS1 inh: -5.2%

What do the screens show for `Nc1nnc(N)c2ccccc12`?
CHX counter: 1.6; Shiga inhibitor: -12.8; AmpC no deterg: -16.1%; AmpC inh detg: -1.2%

How did CCOC(=O)N1CCN(Cc2nc(N)nc(Nc3ccc(Oc4ccccc4)cc3)n2)CC1 do in these assays?
CHX counter: 14.6*; Shiga inhibitor: 23.5; AmpC no deterg: 80.5%; AmpC inh detg: inconclusive; NS1 inh: -25.1%

Results for N#Cc1c(-c2ccc(F)cc2)ccnc1N1CCOCC1 ?
CHX counter: 18.5*; Shiga inhibitor: 26.5; AmpC no deterg: 4.2%; AmpC inh detg: -5.5%; NS1 inh: -4.5%

Results for O=C(C[n+]1ccccc1)N/N=C/c1ccccc1Cl ?
AmpC no deterg: -22.9%; AmpC inh detg: -4.6%

What do the screens show for `CC(C)NC(=O)CC(=O)N/N=C/c1ccccc1F`?
CHX counter: -0.5; Shiga inhibitor: -7.8; AmpC no deterg: -11.8%; AmpC inh detg: 0.6%; NS1 inh: 13.7%

How did O=C(c1ccccc1)c1ccc2ccccc2n1 do in these assays?
CHX counter: 38.9*; Shiga inhibitor: 73.6; AmpC no deterg: -7.8%; AmpC inh detg: 4.9%; NS1 inh: -7.2%

What do the screens show for `O=C(CNC(=O)[C@@H]1Cc2ccccc2CN1)Nc1ccc2c(c1)OCCO2`?
CHX counter: 37.1*; Shiga inhibitor: 60.1*; AmpC no deterg: -18.1%; AmpC inh detg: -4.4%; NS1 inh: 6.3%

How did CCOc1ccc(CN(C)CC(=O)NCc2ccccc2)cc1 do in these assays?
CHX counter: 3.1; Shiga inhibitor: -7.2; AmpC no deterg: 2.2%; AmpC inh detg: -6.7%; NS1 inh: 2.5%

Screens: PubChem, National Center for Advancing Translational Sciences (NCATS)
